Assay outcomes deposited in PubChem by National Center for Advancing Translational Sciences (NCATS).
In the library only some 7.4% were active in any assay of this set; here they are far more common.
SMN2 splice enh: SMN2 splice variant enhancement | 2.8% of 210,000 active | AID 1458 | Potency, µM (top dose mostly 46.1 µM), for the others: at the highest dose activity change, positive = activation, hits mostly activators | HEK293 SMN2-luciferase splicing reporter, luminescence, 30-36 h; also: % of control where 0% means no effect; nearly all actives have a fitted effect of over 55% in size
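qHTS luciferase splicing reporter: luminescence rises when SMN2 exon 7 is included in transfected HEK293 cells. Compound exposure lasted 30-36 h at 37C, with 4.5 mM final sodium butyrate as control, followed by a ONE-Glo read.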
FLuc modulator: counter-screen for miR-21 project: firefly luciferase inhibitors or activators; P08659; purified FLuc, Km substrates, luminescence inhibition; Potency, µM (doses to about 57.5 µM), for inactives: top-dose activity change, negative = inhibition, most hits filed as inhibitors; 6.9% of 360,000 active;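 also: plate controls were vehicle for no effect and reference inhibitor for full effect; nearly all actives have a fitted effect of over 55% in size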
Target sequence (P08659 whole entry, looked up): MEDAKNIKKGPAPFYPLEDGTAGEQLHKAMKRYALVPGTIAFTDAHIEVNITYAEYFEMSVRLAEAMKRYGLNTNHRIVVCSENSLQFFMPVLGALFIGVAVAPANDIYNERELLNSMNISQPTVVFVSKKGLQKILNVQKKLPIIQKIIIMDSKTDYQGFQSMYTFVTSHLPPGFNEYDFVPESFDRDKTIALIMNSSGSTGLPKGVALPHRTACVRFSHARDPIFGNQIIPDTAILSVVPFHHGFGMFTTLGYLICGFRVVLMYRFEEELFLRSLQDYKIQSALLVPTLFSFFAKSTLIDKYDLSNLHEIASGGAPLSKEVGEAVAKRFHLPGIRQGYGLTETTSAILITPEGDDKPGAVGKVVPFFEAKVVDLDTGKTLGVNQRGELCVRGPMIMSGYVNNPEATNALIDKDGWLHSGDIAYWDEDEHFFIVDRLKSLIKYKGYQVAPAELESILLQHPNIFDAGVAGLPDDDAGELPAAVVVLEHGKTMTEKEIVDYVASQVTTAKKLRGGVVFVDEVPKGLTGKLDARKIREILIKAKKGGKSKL
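Purified P. pyralis luciferase, 10 nM final, with Km-level 10 uM D-luciferin and 10 uM ATP in 50 mM Tris acetate pH 7.5, 10 mM Mg acetate, 0.01% Tween-20, 0.05% BSA; 6-point qHTS titration about 60 µM downward; luminescence read.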
ELG1 genotox: induces genotoxicity in HEK293T cells with luciferase-tagged ELG1. HEK293T ELG1-luciferase reporter, luminescence, 16 h. Potency, µM (doses to about 46 µM), inactives show at the highest dose activity change, positive = activation, actives largely listed as activators. 1.3% of 330,000 active. AID 504466; also: % of control where 0% means no effect; nearly all actives have a fitted effect of over 60% in size
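Reporter readout depends on ELG1 protein level, which increases with genetic stress. After 16 hr compound exposure at 37 °C, luciferase activity was quantified using ONE-Glo.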
NPC1 prom act: activators of NPC1 promoter. Huh7 NPC1 promoter luciferase reporter, 24 h. Potency, µM (top dose mostly 9.22 µM), for the others: at the highest dose activation, most hits filed as activators. 2.4% of 320,000 active. AID 485313; also: % of control where 0% means no effect; nearly all actives have a fitted effect of over 60% in size
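Stable NPC1-promoter luciferase Huh7 line; cpd (DMSO) 24 h, 37 °C, 5% CO2; Amplite luciferase reagent 10 min RT; luminescence readout. qHTS format.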
Rab9 promoter act: activates the Rab9 promoter; Potency, µM (doses to about 9.22 µM), without a hit: top-dose activation, negative = inhibition, hits mostly activators; AID 485297; Huh7 Rab9 promoter-luciferase reporter, luminescence, 24 h; 2.8% of 320,000 active; also: % of control where 0% means no effect; nearly all actives have a fitted effect of over 60% in size
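Cells were plated at 1500 per well in reduced-serum medium with 10% FBS and left 2 h. Compound in DMSO was then added for 24 h at 37 °C. Reporter signal was read by luminescence after 10 min with luciferase detection reagent.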
The depositor's hits bear a star; u = inconclusive; x = not tested or not shown; ! = not confirmed by another sample; [ ] = remark or other dose. Calls follow the shape of the dose curve; as a rule, active = well fitted curve in the direction sought with a large enough effect; inconclusive = small, poorly fitted or top-dose-only effect, or another doubt; inactive = no such curve, though single readings can be large; an effect the other way counts as inactive or inconclusive. Potency is read from the fitted curve at half-maximal effect.

SMILES	SMN2 splice enh	FLuc modulator	ELG1 genotox	NPC1 prom act	Rab9 promoter act
COc1cc(Cl)ccc1OCc1cc(C(=O)N2CCCCCCC2)no1	x	u	3%	3%	11%
O=C(NC(=S)Nc1cccc([N+](=O)[O-])c1)c1ccco1	28%	2%	6%	16%	28%
O=C(Nc1ccc2c(c1)OCO2)Nc1ccc(F)cc1F	x	6µM*	u	1.4µM*	1.4µM*
O=C(OCC1COc2ccccc2O1)c1ccccc1F (stereo unspecified)	-1%	6µM*	11%	1%	2%
COc1ccc(-n2c(O)c(C=Nc3ccccc3)c3ccccc3c2=O)cc1	-3%	0%	u	-2%	-9%
O=C(NCCCn1ccnc1)C1c2ccccc2Oc2ccccc21	x	0%	-3%	-4%	3%
CCN(CC)c1ccc(C(=O)OCC(=O)Nc2ccc3[nH]c(=O)[nH]c3c2)cc1	2%	19µM*	3%	-1%	-4%
COCC(=O)Nc1c(C(=O)Nc2ccc3c(c2)OCCO3)oc2ccccc12	7.9µM*	x	3%	1.4µM*	1.1µM*
CCCCOC(=O)/C(C#N)=C/c1ccc(-c2ccc(Br)cc2)o1	3%	-19%	x	x	x
O=C1CCCC/C1=C/Nc1cccc(C(F)(F)F)c1	-6%	u	19%	-3%	4%[1.84 µM]
CCn1c2ccccc2c2nc3cc(OC)c(OC)cc3nc21	x	8.5µM*	-2%	-2%	15%
Cc1cc(C(=O)N/N=C/c2ccc(N(C)C)o2)cs1	x	u	18%	0%	4%
Clc1ccc(-c2csc(N/N=C/c3cccnc3)n2)c(Cl)c1	-53%	-17%	7%	-4%	-8%
CN(C)c1ccc(C(=S)NC2CCCCC2)cc1	11µM*	4.8µM*	18µM*	3.2µM*	2.8µM*
COc1cc(C2=NOC(C(=O)N3CCCc4ccccc43)C2)cc(OC)c1OC (stereo unspecified)	2%	3%	-1%	-3%	-3%
CC(C)OC(=O)CC(=O)CSc1nc2c(cc1C#N)CCCC2	2%	13µM*	x	x	x
CCOC(=O)c1ccc(N2C(=O)c3n[nH]c(-c4cccs4)c3C2c2ccc(OC)cc2OC)cc1 (stereo unspecified)	4%	-2%	x	x	x
Cc1cc(-c2ccccc2)nc(N/N=C/c2ccccc2F)n1	x	11µM*	3%	u	u
COc1ccc2[nH]cc(CCN=C(NC(=O)c3ccccc3F)Nc3nc(C)cc(C)n3)c2c1	35µM*	1%	x	x	x
C=CCn1c(C)cc(C(=O)COC(=O)c2ccc3c(c2)NC(=O)CS3)c1C	21%	17µM*	0%	5%	2%
Cc1cccc(NC(=O)CN2CCC(C(=O)c3ccc4c(c3)OCCO4)CC2)c1	x	6%	-8%	-1%	-5%
Cc1c(Nc2nc(-c3cccc([N+](=O)[O-])c3)cs2)c(=O)n(-c2ccccc2)n1C	x	-4%	1%	1%	-12%
COc1ccc2c(c1)C(=O)[C@@H](OC(=O)Nc1ccc(C)c(Br)c1)[C@H](c1ccc(OC)c(Br)c1)O2	-12%	x	x	x	x
O=C(Cc1c[nH]c2ccccc12)Nc1nccs1	-5%	-3%	-9%	0%	10%
CC(Sc1ncccn1)C(=O)Nc1ccc2c(c1)OCCO2 (stereo unspecified)	x	-20%	7%	2%	17%
SMILES	SMN2 splice enh	FLuc modulator	ELG1 genotox	NPC1 prom act	Rab9 promoter act
O=C(NCc1nc(-c2ccccc2)no1)c1ccco1	2%	-8%	x	x	x
Cc1ccc(-c2nnn(CCC(=O)NC3CCCC3)n2)cc1	-4%	-9%	-1%	0%	12%
Nc1ccc(Br)cc1-c1nc2ccccc2[nH]c1=O	26%	-2%	-1%	6%	29%
COc1cc(C(=O)Nc2ccc3c(c2)OCCO3)ccc1OC(F)F	14µM*	6µM*	u	3.2µM*	2.8µM*
N#C/C(=C/c1ccc(N2CCCC2)c([N+](=O)[O-])c1)c1nc2ccccc2[nH]1	8%	6µM*	3%	u	u
O=C(Nc1ccon1)c1ccc(N2CCCCC2)c([N+](=O)[O-])c1	14µM*	12µM*	16%	2.8µM*	2µM*
O=C(/C=C/Nc1ccc(F)cc1)c1ccco1	16µM*	0.95µM*	2.1µM*	4µM*	2.8µM*
COc1ccc(-c2c(C)nn3c(N)c(-c4ccccc4)cnc23)cc1OC	x	u	10%	-4%	12%
C/C(=N/OC(=O)C1CC12CCC2)c1ccc(Br)cc1 (stereo unspecified)	15%	6.7µM*	-4%	-1%	2%
Cc1cc(=O)oc2cc(NC(=O)c3ccc(OC(F)F)cc3)ccc12	x	-14%	4.5µM*	u	u
COc1cccc(-c2nc(SCC(=O)Nc3ccc4c(c3)OCCO4)c(-c3ccccc3)[nH]2)c1	-20%	5.4µM*	x	x	x
Cc1ccc(-n2cnnn2)cc1S(N)(=O)=O	x	-1%	x	x	x
COc1ccc(C2CC(c3ccccc3)=NN2c2ccc(S(N)(=O)=O)cc2)cc1 (stereo unspecified)	x	9.5µM*	-2%	-4%	1%
Nc1ccc(C(=O)Nc2ccc(OC(F)(F)C(F)F)c(NC(=O)c3ccc(N)cc3)c2)cc1	x	21µM*	-4%	9%	2%
CCOC(=O)C1CCN(C(=O)c2ccc(-n3ccc4ccccc43)s2)CC1	x	-15%	x	x	x
Cc1cc2oc(=O)c3c(c2cc1OC(=O)c1ccco1)CCCC3	-60%	7%	-1%	-1%	-7%
CC(C)(C)NS(=O)(=O)c1cnc(Cl)c(Cl)c1	7%	0%	2%	1%	-2%
O=C(O)c1cc(N/N=C/c2ccc3c(c2)OCCO3)ccc1Cl	0.32µM*	1.1µM*	0.29µM*	u	u
Fc1ccc(-c2cnn3c(-c4ccncc4)ccnc23)cc1	4.5µM*	1.2µM*	7%	0.35µM*	0.4µM*
OCCc1ccc(O)c(-n2nc3ccccc3n2)c1	x	15µM*	u	23%	26%
O=C1C=CC2=C3c4cc(O)c(O)cc4C[C@@]3(O)COC2=C1	-20%	x	x	x	x
NC[C@H](O)c1ccc(O)c(O)c1	3%	3%	15%	6%[46.1 µM]	2%[46.1 µM]
Cc1cc(C(=O)COC(=O)CNC(=O)c2ccc(Cl)c(Cl)c2)c(C)n1Cc1ccco1	4%	-12%	2%	-2%	-3%
COc1cccc(NC(=O)C(=S)NC2CCCCC2)c1	3.5µM*	2.4µM*	u	2µM*	0.79µM*
CC(=O)Nc1cccc(C(=O)N/N=C/c2cccc(C)n2)c1	x	u	4%	0%	0%
CCOC(=O)c1sc(NC(=O)c2ccc(CC)s2)nc1C	2µM*	u	2.6µM*	-3%	23%
NC(=O)c1sc2nnc(-c3ccccc3)c(-c3ccccc3)c2c1N	x	1%	-3%	-6%	-11%
CCc1nnc(NC(=O)CSc2ccc(-c3ccccc3OC)nn2)s1	-3%	u	8%	-7%	-4%
COc1nc(N)nc(NC23CC4CC(CC(C4)C2)C3)n1	28%	5.4µM*	u	7%	5%
COc1ccc(N2C(S)=C(C#N)C(=O)NC2c2ccc(OC)c(OC)c2)cc1 (stereo unspecified)	x	u	6%	-7%	-5%
